Source: PubChem BioAssay (NCI)
This is part of a sample that, as a whole, favours compounds with a hit. Of some 79,000 tested, about 15% had one in any assay. Unmarked numbers belong to inactive results. Calls of active or inactive are those of the source. No stated cut-off is given here; in the data, active means growth inhibition above about 70%; inactive means the rest.

Tests used:
[1] = NCI Yeast Anticancer Drug Screen. Data for the rad50 strain (AID 155);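 further: 0% = growth of vehicle-only cultures of the same strain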; conditions: S. cerevisiae rad50 strain growth inhibition; at 50.0 µM; hits give high values
Summary of the method: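 Yeast carrying a defined DNA repair defect were exposed to test compounds, and growth was compared with vehicle-treated controls to give percent inhibition.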

[2] = NCI Yeast Anticancer Drug Screen. Data for the mec2-1 strain (AID 157); conditions: S. cerevisiae mec2-1 strain, at 50.0 µM, hits give high values
Summary of the method: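 mec2-1 yeast strain, carrying an alteration in DNA damage repair or cell cycle control, was exposed to compounds; growth inhibition was measured relative to vehicle-treated controls.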

[3] = NCI Yeast Anticancer Drug Screen. Data for the sgs1 mgt1 strain (AID 161);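 further: 0% = growth of cultures given vehicle only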; conditions: S. cerevisiae sgs1 mgt1 strain, at 50.0 µM, hits give high values
Summary of the method: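 Percent growth inhibition was derived by comparing compound-exposed mutant yeast with vehicle-exposed cultures. The strain carries alterations in DNA damage repair.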

[4] = NCI Yeast Anticancer Drug Screen. Data for the cln2 rad14 strain (AID 165);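 further: 0% = growth equal to vehicle treated cultures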; conditions: S. cerevisiae cln2 rad14 strain, at 50.0 µM, hits give high values
Summary of the method: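 Yeast carrying cln2 and rad14 alterations (cell cycle control and DNA damage repair) were exposed to compounds. Growth inhibition was measured against vehicle-treated controls.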

[5] = NCI Yeast Anticancer Drug Screen. Data for the bub3 strain (AID 167); conditions: S. cerevisiae bub3 mutant strain, at 50.0 µM, hits give high values
Summary of the method: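 Compounds were applied to a genetically altered yeast strain carrying a cell-cycle control defect. Growth inhibition was scored against vehicle-treated controls.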

[6] = NCI Yeast Anticancer Drug Screen. Data for the mlh1 rad18 strain (AID 175); conditions: S. cerevisiae mlh1 rad18 strain growth inhibition; at 50.0 µM; hits give high values
Summary of the method: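 Growth inhibition of the yeast strain was measured after compound exposure and expressed relative to vehicle-treated controls. The strain carries defined defects in DNA damage repair.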

| Structure (SMILES) | growth inhibition [1] | growth inhibition [2] | growth inhibition [3] | growth inhibition [4] | growth inhibition [5] | growth inhibition [6] |
| --- | --- | --- | --- | --- | --- | --- |
| CN(C=O)c1ccc([N+](=O)[O-])cc1 | 7.1% | -6.5% | -7.15% | 5.7% | 1.4% | -3.4% |
| O=C(NC1CCCCC1)N(C1CCCCC1)C1CCCCC1 | 7.65% | 9.95% | -2.05% | 2.85% | 23.9% | 1.85% |
| CC(=O)Oc1cc(C(C)C)ccc1C | 26.7% | -3.75% | 18.1% | -1.4% | 0% | 15.4% |
| O=[N+]([O-])c1ccc(OS(=O)(=O)Cc2ccccc2)cc1 | 3.8% | -9.35% | 8.95% | -36.6% | 3.95% | -9.25% |
| CC1(C)CC23C(=O)N(c4ccccc4)C(=Nc4ccccc4)NC2=CC(C#N)=C(C#N)C3O1 (stereo unspecified) | 2.6% | -3.9% | 5.3% | 23.9% | 0.85% | -15.8% |
| COc1ccc(Cl)cc1NC(=O)Nc1ccc(F)c([N+](=O)[O-])c1 | 10% | 38% | 29.2% | -9.8% | 33.5% | 23.8% |
| COc1cccc(/C=C/S(=O)(=O)Cc2ccccc2)c1OC | 9.7% | 4.85% | 4.85% | 23.4% | 7.4% | 26.1% |
| COc1ccc(-n2c(N)c(C#N)c(C#N)c2-c2ccco2)cc1 | 6.7% | 9% | -9.3% | -20.1% | -25.4% | -39% |
| COc1ccccc1C(CC(=O)c1ccccc1)Sc1ccccc1N (stereo unspecified) | 26.9% | 33.9% | 38.8% | 4.1% | 26.4% | 12.3% |
| O=C(O)CCCCCN1C(=O)c2cccc([N+](=O)[O-])c2C1=O | 17.6% | 10% | 22.5% | 19.2% | 12.3% | 12.7% |
| C/C(=C/c1c(C)c([N+](=O)[O-])c(C)c(C)c1[N+](=O)[O-])C(=O)O | -3.3% | 38.8% | 14.7% | 11.4% | 30.9% | 37% |
| CCOC(=O)NC(=O)c1cn(CCN2CCN(C(=O)CCCCCCCCCCC(=O)N3CCN(CCn4cc(C(=O)NC(=O)OCC)c(=O)[nH]c4=O)CC3)CC2)c(=O)[nH]c1=O | 16.4% | 4.15% | 11.2% | -1.35% | -3.45% | 8.55% |
| O=NN(C(=O)NCCCl)c1[nH]c(=O)ncc1Br | -8.6% | -13.7% | -16% | -25.4% | -7.95% | -6.7% |
| CC(=O)CC(C)(C)S(=O)(=O)Cc1ccccc1 | -3.4% | 11.2% | 6.9% | -5.85% | 19.4% | 6.3% |
| CCCCc1c2cnccc2c(CCCC)c2c1[nH]c1ccccc12 | 88.8% (active) | 90.3% (active) | 91.8% (active) | 81.9% (active) | 89.2% (active) | 88.2% (active) |
| O=c1ccc(-c2ccccc2)n[nH]1 | -25.4% | -0.2% | -28.3% | 5% | -25.8% | -23.9% |
| O=C(c1ccccc1)C(c1ccccc1)N(CCO)CCO (stereo unspecified) | -9.8% | -17.4% | -2.85% | -13.4% | 20.6% | -17.3% |
| COc1cc2c(cc1OC)C(c1ccccc1[N+](=O)[O-])=NCC2 | 0.2% | -0.8% | 29.7% | 11.7% | 22.5% | 15.2% |
| Cc1cccc(C(=O)c2ccccc2Cc2cccc3ccccc23)c1C | 5.1% | -6.8% | 7.2% | -6.45% | 9.5% | -15.5% |
| c1ccc(CC/C(=N/N=C(\CCc2ccccc2)c2ccccc2)c2ccccc2)cc1 | 10.7% | 8.05% | -13.3% | -8.75% | -3% | 7.6% |
| Cn1c(N)c(NC(=S)NCC2CCCCC2)c(=O)n(C)c1=O | -2.8% | -5% | -1.2% | -9.6% | -3.6% | 1.5% |
